This is part of a sample that, as a whole, favours compounds with a hit. Of some 83,000 tested, about 20% had one in any assay.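 Cell lines were cultured in 96-well plates, exposed to a single compound concentration, and assessed for percent growth 48 hours later.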 Values without a mark were called inactive. The source made the active and inactive calls. How the source made its calls: active means growth percent below 10; inactive means the rest.

In the assay the test system is HL-60(TB) leukemia. The assay can be described thus: NCI-60 one-dose screen, 48 h (100 = growth as untreated, 0 = no growth, -100 = all killed). Conditions: 10 µM unless noted.
Turning to `COc1cc(/C=C/c2cc(/C=C/c3ccc(O)c(OC)c3)n(C(=O)Nc3ccc(F)cc3)n2)ccc1O`, the growth was -21.4% (active).

On to `COc1cc(OC)c2cc(C(=O)c3ccc(C#N)cc3)c(=O)oc2c1`, for which the growth was 97.4%.

With `Clc1ccc(-c2nc(-c3cccs3)cn3ccnc23)cc1`, the growth is 98.8%.

Regarding `Fc1cc2c(cc1Cl)N(c1ncnc3ccc(-c4cnc5cnccn45)cc13)CC2`, the growth was -7.92% (active).

On to `COc1cc(-c2c3c(cn2S(=O)(=O)c2ccccc2)-c2nc(N)sc2CC3)cc(OC)c1OC`, for which the growth is 13.2%.

With `S=C(NCc1ccccc1)N1CCC(CCCC2CCN(C(=S)NCc3ccccc3)CC2)CC1`, the growth is 89.7%.

Take `NN=C(c1ccc(Cl)cc1)c1ccc(Cl)cc1`: the growth was 131%.

Take `ClC1C2CC(c3ccccc32)C1Cl` (stereo unspecified): the growth is 131%.

For `C/C(=C\c1cc(Cl)ccc1OCC(=O)O)[N+](=O)[O-]`, the growth was 52.5%.

Regarding `NS(=O)(=O)c1ccc(Br)cc1`, the growth was 96.2%.

For the molecule `CCCc1nn(C)c2c(=O)[nH]c(-c3cc(S(=O)(=O)N4CCN(C)CC4)ccc3OCC)nc12`, the growth is 114%.

On to `O=C1c2ccccc2C2N1CCC1CCc3ccccc3N12` (stereo unspecified), for which the growth was 104%.

Take `CCOc1ccc(C(=O)NCC(C)C)cc1`: the growth is 94.9%.

Turning to `CS(=O)(=O)Nc1cccc(-c2cc(-c3ccccc3Cl)c(C#N)c(N)n2)c1`, the growth is 8.6% (active).

In the case of `COc1cc(Cl)c(C)cc1NC(=O)c1cc2ccccc2cc1O`, the growth is 9.27% (active).

For the molecule `C=C[C@@]1(C)CC(=O)[C@@H](C(C)(C)c2cn(C)c3ccc(Br)cc23)C[C@@H]1O[Si](C)(C)C(C)(C)C`, the growth was 106%.

The values are drawn from PubChem BioAssay (NCI).
